Test results from PMC12136788.
In all, about 24,000 sequences were measured (“enrichment r”: median about 0.99, highest 2% from about 3.7 on). Many of the other results were omitted from the sample, so the highest values are more common in it than they were.

T1: UNK ZnF1-3 (human, UniProt Q9C0B0 31-174)
T1 sequence: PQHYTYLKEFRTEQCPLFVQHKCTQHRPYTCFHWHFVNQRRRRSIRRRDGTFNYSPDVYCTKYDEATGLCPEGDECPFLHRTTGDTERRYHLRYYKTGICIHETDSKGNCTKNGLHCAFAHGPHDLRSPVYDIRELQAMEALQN

B1: chr18:46858332:46858333:-_ENSG00000141627_ENST00000269445|hu_hu|FALSE|FALSE (ssRNA)
RNA: GGGAGUUCUACAGUCCGACGAUCCGACUGCUGAGGGAAAACAUGGGCCCCUGGAGGAGGUGGCUUUUCUUGUCUGAUAAAGUUAUAUAAUAAGGUCUUCACAAGUUUGCUGGUGUAUGGAAGACAUGGACCUCGCAUCAAAUACAACAGAGGAUUGAGCAUCA
B2: chr8:108054885:108054886:-_ENSMUSG00000013160_ENSMUST00000013304|mus_mus|FALSE|FALSE (ssRNA)
RNA: GGGAGUUCUACAGUCCGACGAUCUGAACGCUGGUGCAGUGUGCCUGUGAUUAGCAGGAUCACGUUGUCAAUCAUGUAGCUAUAAGUUAUGAAGUCCAGGAAGCUGGCGAGCGGCUCAUAAGCAUGGUUUCUCAUGUGGCGGAACAACAGAGGAUUGAGCAUCA
B3: chr1:35656432:35656433:-_ENSG00000116560_ENST00000357214|perfect_dup|motif|central (ssRNA)
RNA: GGGAGUUCUACAGUCCGACGAUCAGAUCUUCCGCGAUCAUCCACAAUUACAACAGCCCUUUCAAUAGGACCAAACUGGCGGAAGGCCUCUUCCAAAAGUUCGUUGGAAACAUAAGGAGAGAGAUUUCGAACAGACAGGGCUGCCAACAGAGGAUUGAGCAUCA
B4: 17381947_17386413_246_CDS_ENSMUSG00000041720_ENSMUST00000036161|mouse|control|control (ssRNA)
RNA: GGGAGUUCUACAGUCCGACGAUCGCAGAAGCUGAAGCUCUCUGCAACUGGGAGGUUACCUCUGCCUUUCCGAGCUGUGCUUUCUUCUACCCAAUACACUUUUGGAAGACCCCUGAGAAGUCGAAGAAGAUAAGGAACAACACACAACAGAGGAUUGAGCAUCA
B5: 235582851_235590549_671_CDS_ENSG00000116957_ENST00000366601|human|control|control (ssRNA)
RNA: GGGAGUUCUACAGUCCGACGAUCAUUAAGGACUUCCAGGUGUCUGAGCUGAUCAGCAAUGUGUAUCACUUCAUCCCAUGAUGACAACAGGUUUUUUGACAAAUCUACCUUUCUGAUAUUAGGACAUGCUUCAGCAACUCCUCCCAACAGAGGAUUGAGCAUCA
B6: chr16:94690093:94690094:+_ENSMUSG00000040785_ENSMUST00000117648|mus_hu|mus_mus_mus_hu_True|18_78 (ssRNA)
RNA: GGGAGUUCUACAGUCCGACGAUCGGGCUGGGAUGACGGACACACAGCCUCGAUUCCGGUAAAAAAAAGUCUUAGUCGAUACUAAUUAAAAAGUGUUAAUGAUUUUUGAAAAUCAGAUGUAGAUUAAAAAAGAUGAAAAGCAAACAACAGAGGAUUGAGCAUCA
B7: chr16:94690093:94690094:+_ENSMUSG00000040785_ENSMUST00000117648|mus_hu|mus_mus_mus_hu_True|8_98 (ssRNA)
RNA: GGGAGUUCUACAGUCCGACGAUCGGGCUGGGAUGACAGCAGACAGCCCUCGAUUCCAGGGGGAAAAAGUCUUAGUCGAUACUAAUUAAAAAGUGUUAAUGAUUUUUGAAAAUCAGAUUACAUCUAUUUGAAUCAUAAAGCAAACAACAGAGGAUUGAGCAUCA
B8: chr16:94690093:94690094:+_ENSMUSG00000040785_ENSMUST00000117648|mus_hu|mus_mus_mus_hu_True|1_68 (ssRNA)
RNA: GGGAGUUCUACAGUCCGACGAUCGGGCUGGGAUGACGGACACACAGCCUCGAUUCCAGGGGGAAAAAAAAAUAGCCGAUACUAAUUAAAAAGUGUUAAUGAUUUUUGAAAAUCAGAUUACAUCUAUAAAAGAUGAAAGCACUUCAACAGAGGAUUGAGCAUCA
B9: chr16:94690093:94690094:+_ENSMUSG00000040785_ENSMUST00000117648|mus_hu|mus_mus_mus_hu_True|68_78 (ssRNA)
RNA: GGGAGUUCUACAGUCCGACGAUCGGGCUGGGAUGACGGACACACAGCCUCGAUUCCGGUAAAAAAAAAAAAUAGCCGAUACUAAUUAAAAAGUGUUAAUGAUUUUUGAAAAUCAGAUUACAUCUAUAAAAGAUGAAAAGCAAACAACAGAGGAUUGAGCAUCA
B10: chr16:94690093:94690094:+_ENSMUSG00000040785_ENSMUST00000117648|mus_hu|mus_mus_mus_hu_True|18_98 (ssRNA)
RNA: GGGAGUUCUACAGUCCGACGAUCGGGCUGGGAUGACAGCAGACAGCCCUCGAUUCCAGGGGGAAAAAGUCUUAGUCGAUACUAAUUAAAAAGUGUUAAUGAUUUUUGAAAAUCAGAUGUAGAUUAAAAAAGAUGAAAAGCAAACAACAGAGGAUUGAGCAUCA
B11: chr16:94690093:94690094:+_ENSMUSG00000040785_ENSMUST00000117648|mus_hu|mus_mus_mus_hu_True|48_48 (ssRNA)
RNA: GGGAGUUCUACAGUCCGACGAUCGGGCUGGGAUGACGGACACACAGCCUCGAUUCCAGGGGGAAAAAGUCUUAGUCGAUACUAAUUUAAAAAGUAUAAUGAUUUUUGAAAAUCAGAUUACAUCUAUAAAAGAUGAAAAGCAAACAACAGAGGAUUGAGCAUCA
B12: chr5:74677807:74677808:-_ENSG00000113163_ENST00000380494|hu_mus|motif|central (ssRNA)
RNA: GGGAGUUCUACAGUCCGACGAUCACGGACACAUCGAUUGUUCAGAGGAGCACUAUCAUGAUCCACAGAAAAAUUACAAACGGUCCAAGUUUCAGGAUCAUUUUCAGUCAAGGCUGGGAUCUUUCGAAUAGCAGAAAGAUACAGCAACAGAGGAUUGAGCAUCA
B13: chr16:94690093:94690094:+_ENSMUSG00000040785_ENSMUST00000117648|mus_hu|mus_mus_mus_hu_True|18_38 (ssRNA)
RNA: GGGAGUUCUACAGUCCGACGAUCGGGCUGGGAUGACGGACACACAGCCUCGAUUCCAGGGGGAAAAAGUCUUAGUCGAUACUAAUUAAAAAGUGUUUUUAUAAUUGGAAAAUCAGAUGUAGAUUAAAAAAGAUGAAAAGCAAACAACAGAGGAUUGAGCAUCA
B14: chr17:6086338:6086339:+_ENSMUSG00000034345_ENSMUST00000039487|mus_mus|motif|central (ssRNA)
RNA: GGGAGUUCUACAGUCCGACGAUCUGACUGAAAUAUAAAAUCCAGUAGUGCUCCAAUACAGCUAGAGUGUCCAUAAAAAUCGGUCUUCUACUUAAUUCUUAGUAUCAGGUGUGUAAGUAACAAUCCACUGGAAAGUUUACAUUACAACAGAGGAUUGAGCAUCA

Target: T1, UNK ZnF1-3
Assay: nsRBNS (natural sequence RNA bind-n-seq); RBNS binding buffer (assumed for nsRBNS): 25 mM Tris pH 7.5, 150 mM KCl, 3 mM MgCl2, 0.01% Triton X-100, 500 ug/ml BSA, 20 U/ml SUPERase-In, 4 C; UNK is unkempt and MSI1 is Musashi-1; names of the RNAs are library labels; protein concentration not given here; high values mean tight binding

Q: Which binding signal does the source give for B1 here?
A: 2.32 enrichment R

Q: B2 was tested. Which binding signal did it give?
A: 0.896 enrichment R

Q: How did the binding signal turn out when B3 was run?
A: 1.13 enrichment R

Q: Which binding signal does the source give for B4 here?
A: 0.848 enrichment R

Q: With B5 as the binder, how does the binding signal read?
A: 0.938 enrichment R

Q: With B6 as the binder, how does the binding signal read?
A: 3.5 enrichment R

Q: With B7 as the binder, how does the binding signal read?
A: 0.999 enrichment R

Q: How did the binding signal turn out when B8 was run?
A: 1.12 enrichment R

Q: With B9 as the binder, how does the binding signal read?
A: 5.49 enrichment R

Q: Which binding signal does the source give for B10 here?
A: 4.09 enrichment R

Q: For B11, which binding signal is on record?
A: 0.836 enrichment R

Q: For B12, which binding signal is on record?
A: 1.36 enrichment R

Q: B13 was tested. Which binding signal did it give?
A: 3.69 enrichment R

Q: For B14, which binding signal is on record?
A: 0.812 enrichment R
